Assay outcomes: PubChem, National Center for Advancing Translational Sciences (NCATS)
Sampled rows, rich in hits. Any-hit rate of the full collection: about 10%.
JMJD2A Tudor: qHTS Assay for Inhibitors of JMJD2A-Tudor Domain; AlphaScreen JMJD2A-Tudor / H3K4me3 peptide binding; Potency, µM (top dose mostly 114 µM), hits mostly inhibitors; Lysine-specific demethylase 4A (Homo sapiens), O75164; hit rate 4.4% among 390,000; further: nearly all actives have a fitted effect of over 50% in size
GLS inhibitor: qHTS for Inhibitors of Glutaminase (GLS); GLS enzymatic activity, qHTS titration; Potency, µM (top dose mostly 45.5 µM), actives largely listed as inhibitors; hit rate 0.21% among 410,000; AID 624170, 2012
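Two-point fluorescence kinetic (t0, 30 min RT) for hKGA; glutamate detected via glutamate oxidase–HRP–Amplex Red. Substrate: 1 mM L-glutamine solution; buffer 45 mM KH2PO4, pH 8.2.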
HP1b binding inh: HTS for Inhibitors of HP1-beta Chromodomain Interactions with Methylated Histone Tails; AID 540317, 2011; Potency, µM (highest dose often 114 µM), usual class: inhibitors; AlphaScreen HP1-beta / biotin-H3K9me3 peptide binding; Chromobox protein homolog 1 (Homo sapiens), P83916; hit rate 0.56% among 390,000; further: nearly all actives have a fitted effect of over 70% in size
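Compound inhibition of the preformed complex between 50 nM HP1-beta and 50 nM biotinylated H3K9me3 peptide was read by AlphaScreen. Buffer was PBS pH 7.4 with 0.01% Tween-20. Incubations ran 30 min at room temperature, with 10 ug/mL donor/acceptor beads.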
G9a inh: qHTS Assay for Inhibitors of Histone Lysine Methyltransferase G9a; G9a H3K9 monomethylation, AlphaScreen, 2 h; Potency, µM (highest dose often 102 µM), hits mostly inhibitors; hit rate 8.8% among 350,000; AID 504332, 2011; Histone-lysine N-methyltransferase EHMT2 (Homo sapiens), Q96KQ7; further: nearly all actives have a fitted effect of over 75% in size
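Quantitative HTS format: methyltransferase activity on a biotin-tagged H3K9 peptide is measured by AlphaScreen, using a rabbit anti-monomethyl-H3K9 antibody with streptavidin donor and anti-IgG acceptor beads. Final levels are 20 nM enzyme, 500 nM peptide, 20 uM SAM; 2 h RT.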
BAZ2B block: qHTS Assay for Inhibitors of BAZ2B. Bromodomain adjacent to zinc finger domain protein 2B (Homo sapiens), Q9UIF8. AlphaScreen BAZ2B-H3K14Ac peptide displacement. Potency, µM (titrated, usually from 114 µM), hits mostly inhibitors. hit rate 4.4% among 360,000. AID 504333, 2011; further: nearly all actives have a fitted effect of over 60% in size
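Complex of BAZ2B and biotin-H3K14Ac (50 nM apiece) forms over 30 min at RT, then faces library compounds up to 110 uM for another 30 min; AlphaScreen beads added, 20 min dark incubation, luminescence read.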
Numbers stand for hits; n = inactive; u = inconclusive; x = no result given; [ ] = dose if it differs, or a comment. The call rests on the fitted dose curve; in most records, active means well fitted curve in the direction sought with a large enough effect; inconclusive means small, poorly fitted or top-dose-only effect, or another doubt; inactive means no such curve, though single readings can be large; an effect the other way counts as inactive or inconclusive.

SMILES | JMJD2A Tudor | GLS inhibitor | HP1b binding inh | G9a inh | BAZ2B block
O=C(Nc1ccccc1)/C(=C1\CCCN1)[N+](=O)[O-] | n | n | n | n | n
c1cncc(-c2cncnc2NC2CCNCC2)c1 | x | x | x | n[0.501 µM] | x
CN1CCc2cccc3c2[C@H]1Cc1ccc(O)c(O)c1-3 | 8.9µM | u | 14µM | 1.4µM | u
O=C(Nn1c(Cc2cccs2)nc2ccccc2c1=O)c1cccs1 | n | n | n | 50.1µM | n
O=C1NC(c2cc(Cl)cc([N+](=O)[O-])c2O)Nc2ccccc21 (stereo not given) | u | u | n | x | 39.8µM
COc1cc(C2C(C#N)=C(N)Oc3cc(C)n(Cc4ccccn4)c(=O)c32)cc2c1OCO2 (stereo not given) | x | x | x | 50µM | u
CN1CCc2nc3sc(C(=O)Nc4c(F)cccc4F)c(N)c3cc2C1 | n | n | n | 16µM | n
CCn1c(=O)c(=O)n(CC)c2cc(N3CCCCC3)c(NC(=O)c3ccccc3OC)cc21 | n | n | n | n | n
COc1ccc(S(=O)(=O)NC(=O)C2(C)CCN2C(=O)c2cccc(F)c2)cc1 (stereo not given) | x | n | x | x | x
Cc1ccccc1NC(=S)C1=C(O)c2sccc2N(C)S1(=O)=O | u | n | n | 22µM | u
COC(=O)c1ccc(CSCc2ccc(C(=O)OC)o2)o1 | n | n | n | n | n
CCOc1cc2[nH]c(=S)n(Cc3ccc(C(=O)NCC(OC)OC)cc3)c(=O)c2cc1OCC | n | x | n | n | n
CCCNC(=O)CN1C(=O)COc2ccc(S(=O)(=O)N3CCC(C)CC3)cc21 | n | n | n | n | n
COc1cc(SC)ccc1C(=O)N1CCn2c3c(c4cc(C)ccc42)CCCC31 (stereo not given) | n | n | n | n | n
Cc1cc(Cl)c(OCCCNC2CCCC2)c(Br)c1 | 22.4µM | n | n | 10µM | u
CCn1c(SCC(=O)c2ccccc2)nnc1-c1cccnc1 | n | n | n | n | n
O=C(O)/C=C/C(=O)NCc1ccccn1 | n | n | n | 45µM | u
COc1cc(C(=O)NCc2nc3cccnc3n2Cc2ccc(C)cc2)cc(OC)c1OC | n | n | n | n | n
CCOC(=O)N1CCN(C(=O)c2ccc(SC)cc2OC)CC1 | n | n | n | n | n
Cc1cc(C)cc(NC(=O)N2CCC(N3CCCCC3)CC2)c1 | n | n | n | n | n
COc1cc(OC)c(NC(=O)Cn2cnc3c(nc4n3CCCCC4)c2=O)cc1Cl | n | n | n | n | n
Cc1ccc(CNC(=O)CCC2CCCN(Cc3c(C)nn(C(C)C)c3C)C2)o1 (stereo not given) | n | n | n | n | n
CCn1c(CSc2nc3ccccc3s2)nnc1SCC(=O)c1ccc2c(c1)OCCO2 | 79.4µM | n | n | u | n
Cc1c(N/C=C(\Cl)C(=O)C(F)(F)F)c(=O)n(-c2ccccc2)n1C | n | n | n | 25µM | u
CCOc1nc(Nc2ccc(OC)c(Cl)c2)nc(N2CCN(c3ccc(OC)cc3)CC2)n1 | 35µM | n | u | 11µM | 11µM
SMILES | JMJD2A Tudor | GLS inhibitor | HP1b binding inh | G9a inh | BAZ2B block
COc1ccccc1C(C)NCC(=O)NC(=O)NCc1ccco1 (stereo not given) | u | n | n | n | 50µM
COc1ccccc1NS(=O)(=O)c1ccc(C(=O)OCC(=O)NCc2ccco2)cc1 | n | n | n | 50µM | 50µM
O=C(CN1CCOCC1)Nc1nc2ccc(Br)cc2s1 | n | x | n | 50.1µM | n
O=C(CN1CCOc2ccccc21)NCc1ccco1 | n | n | n | u | n
Oc1cccnc1CN1CCOCC1 | 7.94µM | n | n | x | x
CC(C)(C)c1ccc(C(=O)NCC(c2cccs2)S(=O)(=O)c2ccccc2)cc1 (stereo not given) | n | n | n | n | n
CNC(=O)c1nnsc1S(=O)(=O)c1ccc(Cl)cc1 | n | n | n | 14.1µM | n
c1ccc(CCCNCCCn2cnc3c(OCc4ccccc4)ncnc32)cc1 | n | n | n | x | x
COc1ccc(-n2c(-c3ccc(Cl)cc3)cc3c2CC(C)(C)CC3=O)c(OC)c1 | 14µM | n | u | 13µM | 11µM
Cc1ccc(Cl)cc1N(C)C(=O)c1sc2nc3n(c(=O)c2c1C)CCCC3 | n | n | n | 13µM | u
COc1ccccc1-c1cc(NC(=O)COc2ccccc2Cl)n(-c2ccccc2)n1 | n | n | n | n | n
CCN1C(=O)/C(=C/N2CCc3ccccc32)SC1=S | n | n | n | n[12.7 µM] | n
O=C(N/C(=C\c1ccco1)C(=O)N1CCCC1CO)c1ccccc1 (stereo not given) | n | n | n | 16µM | n
CC1=C(C(=O)NCc2ccccn2)C2(CCC(C)CC2)OC1=O (stereo not given) | 28µM | n | n | 10µM | 79µM
CCOC(=O)N1CCN(C(=O)c2ccc3c(=O)n(CC4CCCO4)c(=S)[nH]c3c2)CC1 (stereo not given) | 50µM | n | n | 40µM | n
O=[N+]([O-])c1cc(/C=N/O)ccc1Sc1ccccc1 | 56µM | n | n | u | 50µM
COc1ccc(Nc2cc(Nc3cc(OC)c(OC)c(OC)c3)ncn2)cc1 | n | n | n | n | n
COC(=O)c1ccccc1NC(=O)CSc1ncccn1 | n | n | n | n | n
CC1CC(C)(C)N(C(=O)CN2C(=O)c3ccccc3C2=O)c2ccccc21 (stereo not given) | n | n | n | n | n
CC(=O)N(CCc1ccccc1)c1ccc2c(c1)C1CC2CCN1C(=O)OCc1ccccc1 (stereo not given) | x | n | x | x | x
CCCc1cc(-n2ccnc2)n2c(nc3ccccc32)c1C#N | n | n | n | 40µM | n
COc1cc(NS(=O)(=O)c2ccc(NC(=O)COc3cccc(C)c3)cc2)nc(OC)n1 | n | n | n | 25.1µM | n
COc1ccc(Cl)cc1-n1c(N)c(C(N)=O)sc1=S | u | n | u | 8.9µM | n
CN1COc2ccc3ccccc3c2C1 | n | n | n | 2.2µM | u
O=C(NCCc1ccc(Cl)cc1)c1ccc(CS(=O)(=O)Cc2ccccc2F)o1 | n | n | n | n | n
SMILES | JMJD2A Tudor | GLS inhibitor | HP1b binding inh | G9a inh | BAZ2B block
Cc1cc(S(=O)(=O)NCc2ccco2)c(C)cc1Cl | n | n | n | 44.7µM | u
Cc1c(NC(=S)NC(=O)c2cccc(Br)c2)c(=O)n(-c2ccccc2)n1C | n | n | n | x | n
COc1cc2[nH]c(=O)n(CCCC(=O)N3CC=C(c4ccccc4)CC3)c(=O)c2cc1OC | n | n | n | u | n
C#CCOCCOCCOCCNc1nc(N2CCN(C(=O)[C@H](Cc3cc4ccccc4[nH]3)n3cc([C@@H](N)CC(C)C)nn3)CC2)nc(N2CCN(C(=O)[C@H](Cc3cc4ccccc4[nH]3)n3cc([C@@H](N)CC(C)C)nn3)CC2)n1 | 45µM | n | u | u | 45µM
CCOc1ccccc1OCC(=O)Nc1ccc(N2CCCCC2)cc1 | u | n | n | u | n
CC(C)CSC1=NSC2=NC(=O)/C(=C\c3coc4ccccc4c3=O)C(=N)N12 | n | n | n | 79µM | 79µM
O=C(N=Nc1c(O)[nH]c2ccccc12)c1cc(-c2cccs2)[nH]n1 | n | n | n | x | 50.1µM
